# Experimental data: the supplement of paper PMC10338343
# ± gives the standard deviation.
# Test system: EfPiwi piRISC loaded with L1MC piRNA (26 nt)
# Test: pre-steady-state target cleavage rate (min^-1); auxiliary factor: 500 nM Ephydatia muelleri Gtsf1; guide: L1MC piRNA 5'p-UAACUAAAUACUAUGCAAGCUGUAGG; MIWI and MILI are mouse PIWI proteins and EfPiwi is from a freshwater sponge; tags in brackets are library labels; higher = faster piRNA-guided slicing of the target
# How it was run: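 A transcribed, DNA-blocked target RNA library (0.1 nM) and 1 nM active affinity-purified piRISC bearing one synthetic guide were incubated in HEPES–potassium acetate buffer at 33 °C for 0–8 or 0–960 min, either with or without 500 nM GTSF1 partner protein. Uncleaved targets were sequenced, normalised to depth and to weakly complementary targets, and pooled over three trials, with k3 capped at 0.0001 min^-1. The pre-steady-state cleavage rate was derived with a burst-and-steady-state fit.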
row,Sequence,pre-steady-state target cleavage rate
1,UCCUCCUUCAGCUUGCAUAGUAUUUAGUUA,0.158 ± 0.041
2,UCCUGGAUGUGGUUGCAUAGUAAUUAGUUA,0.00754 ± 0.0039
3,UCCUGGAUCAGCUUGCAUAGUAUUUAGAUA,0.00499 ± 0.0022
4,UCCUGGAUGUGGUUGCAUAGUAUUUAGUUA,0.00426 ± 0.0039
5,UCCUGCUACUGCUUGCAUAGUAAUUAGUUA,0.00587 ± 0.0019
6,UCCUGGAUGAGCUUGCAUAGUAUUAAGUUA,0.00469 ± 0.0021
7,UCCUGGUACAGCUUGCAGAGUAUUUAGUUA,0.00371 ± 0.0027
8,UCCUGGAUGAGCUUGCAAAGUAUUUAGUUA,0.0322 ± 0.0094
9,UCCUGGAACAGCUUCCAUUGUAUUUAGUUA,0.00345 ± 0.0017
10,UCCUGCUACAGCAUGCAUAGUAUUUAGUUA,0.0124 ± 0.0037
11,UCCUCCUACUGCUUGCAUAGUAUAUAGUUA,0.0123 ± 0.0054
12,UCCUGGUACAAGCUUGCAUAGUAUUUAGUUA,0.0481 ± 0.014
13,UCCUGGUACAGCUAUGCAUAGUAUUUAGUUA,0.0292 ± 0.0094
14,UCCUGGAUGUCUUUGCAUAGUAUUUAGUUA,0.00871 ± 0.0039
15,UCCUGGUACAGCUAGCAUAGUAUUUUGUUA,0.00396 ± 0.0023
16,UCCUCCUACUGCUUGCAUAGAAUUUAGUUA,0.00761 ± 0.0021
17,UCCUGGUAGAGCUAGCAUAGUAUUUAGUUA,0.00968 ± 0.0033
18,UCCUGGUACAGCUUGUAUAGUAUUUAGUUA,0.0177 ± 0.0048
19,UCCUGCAACAGCUUGCAUAGUAAUUAGUUA,0.00951 ± 0.0021
20,UCCUGGAUGAGCUUCGCAUAGUAUUUAGUUA,0.0219 ± 0.0059

row,Sequence,pre-steady-state target cleavage rate
1,UCCUGGAUCAGCUUCAUAGUAUUUAGUUA,0.00789 ± 0.0033
2,UCCUGGAACAGAUUGCAUAGUAUUUAGUUA,0.0572 ± 0.014
3,UCCUGGUACAGCUUGCAUUGUAUUUAGUUA,0.00513 ± 0.002
4,UCCUGGAUGUGCUUGCAUAGUAUUUGGUUA,0.00579 ± 0.003
5,UCCUGGUACAGGUUGCAUAGUAUUUAGUUA,0.0211 ± 0.0053
6,UCCUGGAACUGCUUGCAUAGUAAUUAGUUA,0.0039 ± 0.0028
7,UCCUGGUACAGCUUGCAAACUAUUUAGUUA,0.00276 ± 0.0022
8,UCCUGGAUGAGCAUGCAAAGUAUUUAGUUA,0.00414 ± 0.0036
9,UCCUGGAUGUCGCUGCAUAGUAUUUAGUUA,0.00471 ± 0.0025
10,UCCUGGAACAGGUUGCAUAGUAUUUAGUAA,0.00828 ± 0.0031
11,UCCUGGUAGAGCUUGCAUAGUAUUAAGUUA,0.00385 ± 0.0022
12,UCCUGGAUGAGCUUGCAUAGUAUUUAGAUA,0.00326 ± 0.0019
13,UCCUGCAACAGGUUGCAUAGUAUUUAGUUA,0.018 ± 0.0035
14,UCCUGGAAUAGCUUGCAUAGUAUUUAGUUA,0.0137 ± 0.0037
15,UCCUGGUACACCUUGCAUAGUAAUUAGUUA,0.00464 ± 0.0027
16,UCCUCCUACUGCUAGCAUAGUAUUUAGUUA,0.0131 ± 0.004
17,UCCUGGAUCAGCUUGGAAAGUAUUUAGUUA,0.00365 ± 0.0033
18,UCCUGGUUCAGCUUGCAUAGUAUUUUGUUA,0.00528 ± 0.0032
19,UCCUGGAUGACCAUGCAUAGUAUUUAGUUA,0.00488 ± 0.0028
20,UCCUGGUACAGCUUGCAUAGUAUAUAGUUA,0.00533 ± 0.0027
